From PubChem BioAssay (NCATS) come the findings set out here.

Records with an inconclusive call do not appear. Active and inactive are the calls of the source. Calls follow the shape of the dose curve; as a rule, active = well fitted inhibition curve with a large enough effect; inconclusive = small, poorly fitted or top-dose-only effect; inactive = no such curve, though single readings can be large or run the other way.
Potency is read from the fitted curve at half-maximal effect.

A short description of the assay: BET inhibitor-based combinations targeting novel dependencies in MECOM-rearranged (r) AML: SET-2 cell line (AID 2202231). Also: nearly all actives have a fitted effect of over 35% in size.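 As to viability: plate controls were DMSO treated cells for no effect and wells without cells for full effect.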 Conditions: SET-2 AML cells viability, CellTiter-Glo luminescence, 48 h; viability: stronger effect = lower value, series mostly up to about 46 µM. In short, it runs like this: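 AML cell lines seeded at 500 cells/well, treated with 11-point dose curves for 48 h. Viability by CellTiter-Glo luminescence, normalised to DMSO and empty wells; activity expressed as AUC and per-cell-line Z-transformed AUC.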
For `CC[C@H](NC(=O)[C@H](CS(=O)(=O)CC1CC1)N[C@@H](c1ccc(F)cc1)C(F)(F)F)C(=O)C(=O)NC1CC1`, the viability is 112% (inactive). In the case of `O=C(Nc1ccc(Oc2ccnc3[nH]ccc23)c(F)c1)c1cccn(-c2ccc(F)cc2)c1=O`, the viability was 106% (inactive).

As for `CNC(=O)c1nn(C)c2c1C(C)(C)Cc1cnc(Nc3ccc(N4CCN(C)CC4)cc3)nc1-2`, the Potency is 833 nM (active). On to `NS(=O)(=O)c1cc(Cl)c(Cl)c(S(N)(=O)=O)c1`, for which the viability is 115% (inactive). In the case of `COc1cccc2c1c(O)c(C(=O)N(C)c1ccc(C(F)(F)F)cc1)c(=O)n2C`, the viability was 40.7% (inactive). As to `O=C(Nc1ccc(F)c(C(F)(F)F)c1)Nc1nnc(-c2ccncc2)s1`, the viability is 100% (inactive). With `Cc1c(F)cc(C(=O)NC2CC2)cc1-c1c(F)cn2c(C(C)(C)C)nnc2c1F`, the viability is 104% (inactive).

As to `CN(C)C/C=C/C(=O)Nc1ccc(C(=O)Nc2cccc(Nc3ncc(Cl)c(-c4c[nH]c5ccccc45)n3)c2)cc1`, the Potency is 662 nM (active). In the case of `CCCCc1ccc(NS(=O)(=O)c2ccc(C)c(C(=O)N3CCN(c4cccc(C)c4C)CC3)c2)cc1`, the viability was 94.4% (inactive). Turning to `CCOC(=O)c1ccnc(CNCC(=O)N(CC)CCN(C)C)c1`, the viability is 104% (inactive). As for `COc1ccc(-c2c(C)nn3c(NCCN4CCOCC4)cc(C)nc23)cc1OC`, the viability was 88.4% (inactive). For the compound `CCS(=O)(=O)N1CCN(c2ccc(Nc3ncc(C(N)=O)c(NC4CC4)n3)cc2)CC1`, the Potency is 4170 nM (active).

As for `O=C([C@@H](Cc1cccc(C(F)(F)F)c1)NS(=O)(=O)c1cc(F)c2c(c1)CCNC2)N1CCCC1`, the viability is 107% (inactive).
